Bioassay records (PubChem)
FEN1 inhibitor: qHTS Assay for the Inhibitors of Human Flap endonuclease 1 (FEN1). Potency, µM (titrated, usually from 114 µM), usual class: inhibitors. Recombinant FEN1 flap cleavage, fluorescence, 15 min. AID 588795, 2011. P39748. hit rate 0.35% among 390,000; also: nearly all actives have a fitted effect of over 65% in size
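FEN1 at 10 nM preincubated with compounds 15 min at room temperature, then flap DNA substrate added at 50 nM final. Signal read at 0 and 15 min; concentration-response fitted with four-parameter Hill equation.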
WRN inhibitor: qHTS for Inhibitors of WRN Helicase; WRN helicase unwinding, fluorescent forked duplex, kinetic; Potency, µM (doses to about 114 µM), most hits filed as inhibitors; hit rate 0.46% among 360,000; also: nearly all actives have a fitted effect of over 55% in size
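WRN at 20 nM final preincubated with compound 15 min at room temperature; reaction started with 100 nM fluorophore/quencher forked duplex oligonucleotide and 2 mM ATP final. Unwinding followed kinetically by red fluorescence (ex 525, em 598 nm).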
POLK inh: qHTS for Inhibitors of Polymerase Kappa; hit rate 0.53% among 400,000; purified Pol kappa, fluorescent DNA synthesis assay, 10 min; DNA polymerase kappa (Homo sapiens), Q9UBT6; Potency, µM (doses to about 107 µM), usual class: inhibitors; AID 588579, 2011
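Activity was followed as the change in fluorescence between reads at 0 and 10 min after starting the reaction with 50 nM substrate. Beforehand, 10 nM polymerase had been preincubated with compound for 15 min at room temperature.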
POLB inh: qHTS Assay for Inhibitors of DNA Polymerase Beta; Potency, µM (series often up to 114 µM), usual class: inhibitors; AID 485314, 2010; hit rate 1.3% among 340,000; Pol beta primer extension/strand displacement, fluorescence kinetic
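10 nM enzyme + cpd, 15 min RT; start with substrate 50 nM final; read 0 min and after 10 min RT. Corrected, normalized data; 4-parameter Hill curve fit.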
Pol iota inh: qHTS for Inhibitors of Polymerase Iota; DNA polymerase iota (Homo sapiens), Q9UNA4; hit rate 1% among 390,000; Potency, µM (titrated, usually from 115 µM), usual class: inhibitors; Pol iota fluorescent replication assay, 10 min
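Fluorescent replication assay read twice, at 0 min and 10 min after adding 50 nM (final) substrate. Enzyme (10 nM) and compounds were first incubated 15 min at room temperature; enzyme-free buffer wells were negative controls.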
POLH inh: qHTS for Inhibitors of Polymerase Eta. DNA polymerase eta (Homo sapiens), Q9Y253. recombinant Pol eta, fluorescent DNA replication assay. Potency, µM (highest dose often 114 µM), most hits filed as inhibitors. hit rate 1.2% among 390,000. AID 588591, 2011
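Pol eta (10 nM) was preincubated with compounds for 15 min at room temperature, after which fluorescent replication substrate (50 nM final) was added to start the reaction. Fluorescence was read kinetically at 0 and 10 min.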
Hits are given with their value; i = inactive; ? = inconclusive; nt = no result shown; [ ] = dose if it differs, or a comment. Rows were chosen to be rich in hits. Some 2.4% of all compounds tested hit in one or more screens of this group. Calls follow the shape of the dose curve; as a rule, active = well fitted curve in the direction sought with a large enough effect; inconclusive = small, poorly fitted or top-dose-only effect, or another doubt; inactive = no such curve, though single readings can be large; an effect the other way counts as inactive or inconclusive.

SMILES	FEN1 inhibitor	WRN inhibitor	POLK inh	POLB inh	Pol iota inh	POLH inh
O=c1nc(SCc2c(F)cccc2Cl)nc(-c2ccc(Cl)cc2)[nH]1	i	i[11.6 µM]	i	i	i	89.1µM
Cc1oc(-c2cccc(Cl)c2)nc1CS(=O)(=O)CC(=O)NC(C)CCc1ccccc1 (configuration not stated)	i	nt	i	i	89.1µM	i
COc1ccc(N=C2NC(=O)/C(=C/c3ccc(O)c(OC)c3)S2)cc1	?	?	i	39.8µM	?	?
Cc1nn2c(=O)cc(COC(=O)c3ccc(NC(=O)c4cccc(Br)c4)cc3)nc2s1	i	nt	i	i	i	i
COc1ccc(/C=N/NC(=O)c2ccc(Br)o2)cc1Cn1cc([N+](=O)[O-])cn1	i	i	i	i	i	i
Cc1ccc2nc3c(cc(C#N)c(=O)n3-c3nnc(SCc4ccc(F)cc4)s3)c(=O)n2c1	i	nt	i	i	i	nt
COC(=O)C1=C(CSc2nc3c(cc2C#N)CN(C)CC3)OC(N)=C(C#N)C1c1ccc(F)cc1 (configuration not stated)	i	?	71µM	?	14µM	?
Cc1ccc(CCNC(=O)C2CC(=O)N(CCc3ccc(C)cc3)C2)cc1 (configuration not stated)	i	nt	i	i	i	i
CNc1ccc(C=C2C=CC=C2)cc1	i	nt	?	nt	5.01µM	nt
Cc1[nH]c2ccccc2c1C1=CC(=O)C=CC1=O	i	56.2µM	i	nt	?	?
Cc1ccc(NC(=O)CSc2nc(-c3ccc(C(C)(C)C)cc3)nc3cc(=O)[nH]n23)cc1C	i	nt	i	?	i	i
O=C(Nc1cc(C(F)(F)F)ccc1N1CCCCC1)C1=COCCO1	nt	i	nt	nt	nt	i
O=C(O)c1cn(-c2ccc(F)cc2)c2cc(N3CCNCC3)c(F)cc2c1=O	45µM	i	i	nt	?	i
COc1ccc(-c2nc3ccc(NC(C)=O)cc3c(=O)n2Cc2cccc(Cl)c2)cc1COc1ccc(NC(C)=O)cc1	79µM	nt	?	nt	?	nt
COc1ccc(C(=O)n2nc(-c3ccco3)nc2SC)cc1OC	i	?	i	?	31.6µM	?
O=C(O)C1Cc2ccccc2CN1S(=O)(=O)/C=C/c1ccccc1 (configuration not stated)	i	i	i	i	i	i
Cc1nnc(NC(=O)C2CCN(C(=O)c3ccsc3)CC2)s1	i	nt	i	nt	i	nt
[S-]c1nnc(-c2ccc(Br)cc2)n1-c1ccccc1.[Zn+2]	i	i	i	i	2.82µM	i
CN(C)C(CNS(=O)(=O)c1cc([N+](=O)[O-])ccc1Cl)c1ccco1 (configuration not stated)	i	i[11.6 µM]	i	nt	?	50µM
O=C(CSc1nc2c(oc3ccccc32)c(=O)[nH]1)Nc1cccc(Cl)c1	i	nt	i	70.8µM	?	i
CCC(=O)Nc1cccc(-c2cn3c(C)csc3n2)c1	i	nt	i	i	i	i
Cc1cc(N=NC(=O)c2ccccc2)ccc1O	i	i	i	i	?	i
C/C=C(\C)C(=O)NCCN1C2=NC[C@@H](Cc3ccccc3)N2C[C@H]1Cc1ccc(O)cc1	i	i[11.6 µM]	i	i	71µM	i
COc1ccc(OC)c(NC(=O)CSc2nc(-c3ccccc3C)nc3cc(=O)[nH]n23)c1	i	nt	i	i	i	i
CCOC(=O)C1=C(OCc2ccc(Cl)cc2)C2C=C(C)C=CC2N=C1 (configuration not stated)	i	i	i	44.7µM	i	i
SMILES	FEN1 inhibitor	WRN inhibitor	POLK inh	POLB inh	Pol iota inh	POLH inh
O=C1CC(c2ccco2)CC2=C1C(c1cccnc1)n1nc(C(F)(F)F)nc1N2 (configuration not stated)	i	nt	i	nt	?	nt
O=C(Nc1cccnc1Cl)c1cnn2c1NC(=C1CC1)C=C2C(F)F	i	nt	i	nt	i	nt
O=C(Nc1ccccc1)c1ccccc1NS(=O)(=O)c1ccc(Cl)s1	i	i	i	i	i	i
COC(=O)/C=C1/SC(=NC(=O)c2cccc([N+](=O)[O-])c2)NC1=O	i	i	i	i	i	i
O=C(NCc1ccco1)C1CC2CCC1C2 (configuration not stated)	i	i	i	i	89.1µM	i
C[C@H](CCC(=O)NCC(=O)O)C1CC[C@H]2C3CC[C@@H]4C[C@H](O)CC[C@]4(C)C3C[C@H](O)[C@]12C (some centres not stated)	nt	nt	i[19.4 µM]	nt	nt	nt
Cc1ccn2c(=O)nc(SCC(=O)NCc3ccccc3)nc2c1	i	?	i	nt	44.7µM	22.4µM
O=C(Cn1ncc2c3ccccc3n(Cc3cccc(Cl)c3)c2c1=O)NC1CCCCCC1	i	nt	i	12.6µM	?	?
CCCC(=O)Nc1ccc(C(=O)N/N=C/c2ccc([N+](=O)[O-])o2)cc1	i	i[11.6 µM]	i	44.7µM	?	?
Cc1noc(/C=C/c2ccccc2F)c1S(=O)(=O)N1CCC(C(=O)NCC(C)c2ccccc2)CC1 (configuration not stated)	i	nt	i	i	i	i
CC(C)(C)OC(=O)N1CCC(c2c(C(=O)NCc3ccccc3)cnn2-c2cccc(F)c2)CC1	i	nt	i	i	i	i
COc1ccc(-n2[nH]c(C)cc2=O)cc1	i	i	i	i	1.1µM	i
COc1ccc2nc3sc(C(=O)NCCN4CCc5ccccc5C4)cc3cc2c1	i	i	i	20µM	i	?
CC(C)n1cc(/C=N/NC(=O)COc2cccc3cccnc23)c2ccccc21	i	?	i	?	7.9µM	?
COc1ccc(CN=Cc2c(C(=O)O)[nH]c3ccccc23)cc1	i	i	i	i	i	i
COc1cc(CCNC2=CC(=O)c3ncccc3C2=O)ccc1O	i	i	i	nt	28.2µM	15.8µM
COc1cc(Cl)c(C)cc1NC(=O)c1cc2ccc3cccnc3c2[nH]1	i	nt	i	40µM	?	?
COC(=O)c1ccc(CNC(=O)/C=C/[C@H]2O[C@@H](n3cc(C)c(=O)[nH]c3=O)C[C@@H]2O)cc1	nt	i	nt	nt	nt	nt
COc1ccc(-c2cc(C(=O)NCc3ccc(F)cc3)c3c(-c4ccc(F)cc4)[nH]nc3n2)cc1OC	i	nt	i	i	i	i
CCc1nc2c(OCCC3CCCCC3)cccn2c1N(C)C(=O)COc1ccccc1	nt	i	nt	nt	nt	nt
Cc1oc2c(O)c(O)ccc2c(=O)c1-c1cnn(-c2ccccc2)c1	i	i	40µM	i	?	?
N#Cc1cccc(N=c2ssnc2Cl)c1	i	25µM	i	i	i	i
